# GPR151 activ: human GPR151 activation; PathHunter beta-arrestin GPR151 cells, luminescence; activation, % at 11.2 µM; hit rate 1% among 650,000; in the data active means activation above about 4.9%;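 further: 0% = median of compound wells and 100% = cells with positive control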
# MITF inh: inhibitors of human MITF; hit rate 0.91% among 650,000; O75030; inhibition, % at 2.6 µM; AlphaScreen MITF homodimerization, bead proximity signal; in the data active means inhibition above about 50%;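 further: 0% = vehicle wells with protein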
# Target sequence (O75030 whole entry, looked up): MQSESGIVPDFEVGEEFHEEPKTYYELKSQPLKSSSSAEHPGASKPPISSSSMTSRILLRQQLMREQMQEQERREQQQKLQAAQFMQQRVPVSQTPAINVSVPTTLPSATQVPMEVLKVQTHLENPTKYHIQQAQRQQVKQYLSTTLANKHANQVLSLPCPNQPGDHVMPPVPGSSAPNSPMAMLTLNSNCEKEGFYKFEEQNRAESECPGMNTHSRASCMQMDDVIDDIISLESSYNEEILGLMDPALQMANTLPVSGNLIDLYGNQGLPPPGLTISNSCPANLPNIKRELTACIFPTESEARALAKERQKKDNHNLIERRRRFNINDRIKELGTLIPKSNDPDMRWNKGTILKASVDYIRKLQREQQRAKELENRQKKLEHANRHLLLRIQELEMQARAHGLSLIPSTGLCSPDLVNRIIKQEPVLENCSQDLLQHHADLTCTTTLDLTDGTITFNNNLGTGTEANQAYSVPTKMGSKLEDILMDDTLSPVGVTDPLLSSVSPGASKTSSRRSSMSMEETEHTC
# TEAD-YAP block: TEAD-YAP interaction inhibition; HEK-TIYL cells, TEAD-Gal4/YAP UAS-luciferase luminescence; AID 1259422; inhibition, % at 9.12 µM; hit rate 1.4% among 640,000; in the data active means inhibition above about 32%;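 further: 0% = median of test compound wells and 100% = reference inhibitor wells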
# FBW7 act: human FBW7 E3 ligase activation, primary screen. hit rate 0.13% among 650,000. normalized activity (activation), % at 26.1 µM. Q969H0. AlphaScreen FBW7–phospho-cyclin E peptide binding, activator screen; in the data active means normalized activity above about 1.9%;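 further: purified mutant Fbw7 with reduced substrate affinity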
# The depositor's hits bear a star. In the library only some 3.4% were active in any assay of this set; here they are far more common.
SMILES,GPR151 activ,MITF inh,TEAD-YAP block,FBW7 act
O=C(Oc1ccc(N2C(=O)C=CC2=O)cc1)c1ccc([N+](=O)[O-])cc1[N+](=O)[O-],-1,-1,6,0
CCOCCOC(=O)c1[nH]c2c(c1C)C(=O)CC(c1ccccc1)C2 (configuration not stated),0,9,49*,0
CCc1ccc(C2(C)SC(NC(C)=O)=NN2C(C)=O)cc1 (configuration not stated),0,8,-6,0
CCCCn1c2ccccc2c2nc3cc(OC)c(OC)cc3nc21,-1,-5,3,2
COc1ccc(C2/C(=C(/O)c3ccc(F)cc3)C(=O)C(=O)N2CCCCCC(=O)O)cc1 (configuration not stated),2,2,11,0
Cc1n[nH]c(=O)nc1N/N=C/c1cc(Br)ccc1O,-3,116*,76*,0
CN1C(/C=C/c2ccccc2Cl)=Nc2cccc3cccc1c23,0,53*,-47,0
Cc1cc(N2CCN(c3ccccc3)CC2)nc(NCc2ccccc2)n1,0,3,12,0
Cc1sc2nc(CSc3nnc(C4COc5ccccc5O4)n3C)[nH]c(=O)c2c1C (configuration not stated),3,9,1,0
O=C(/C=C/c1cccs1)c1ccc(N2CCOCC2)cc1,-5,22,58*,0
COc1ccc(OC)c(C2C=C(c3cccnc3)Nc3ncnn32)c1 (configuration not stated),-1,-4,22,0
O=C(Cc1ccc2c(c1)OCO2)Nc1cc(Nc2ccccc2-c2ncn[nH]2)c(C(F)(F)F)cn1,-2,12,60*,1
COc1cccc(N2C(=O)C3C4C=CC(O4)C3C2=O)c1 (configuration not stated),-1,22,1,0
CC(=O)c1c(C)[nH]c(C(=O)OCC(=O)Nc2nc(-c3ccc(C)cc3)cs2)c1C,2,-13,37*,1
Cc1ncn(-c2ccc(Nc3nccc(-c4cncc(N5CCC(O)CC5)c4)n3)cc2)n1,0,5,74*,0
COc1ccc(Cl)cc1NC1=C(Cl)C(=O)N(Cc2ccccc2)C1=O,-1,64*,72*,0
CCOC(=O)c1c(NC(=O)CSc2nnc(CNC(=O)COc3ccccc3)n2-c2ccc(Br)cc2)sc2c1CCC2,0,22,5,0
CC(C)(C)c1ccc(C(=O)Nc2cc(C(=O)N3CCN(c4ccc([N+](=O)[O-])cc4)CC3)ccc2N2CC3CC(C2)c2cccc(=O)n2C3)cc1 (configuration not stated),1,4,-1,0
Cc1ccc(CNC(=O)c2cnc3c(c(C)nn3-c3ccc(F)cc3)c2Cl)cc1,0,-15,1,0
Cc1cc(NC(=O)C(C)(C)C)n(-c2nc3c(c(=O)[nH]2)CCC3)n1,-3,23,19,0
O=C(O)C1Nc2c(I)cccc2C2C=CCC12 (configuration not stated),0,83*,7,-1
Cc1c(Cc2ccccc2)c(N2CCN(Cc3ccccc3)CC2)n2c(nc3ccccc32)c1C#N,2,8,-8,2.0*
COc1ccc(OC)c(NC(=O)CN2C(=O)CC(c3ccco3)Sc3ccccc32)c1 (configuration not stated),-1,0,-1,0
Cc1ccc(-c2c(C(=O)N3CCN(c4ccccc4)CC3)oc(=O)c3ccccc23)cc1,-1,16,-7,1
CCN1CCN(C2CCN(Cc3ccccc3[N+](=O)[O-])CC2)CC1,1,9,-15,0
SMILES,GPR151 activ,MITF inh,TEAD-YAP block,FBW7 act
Cc1ccc(-c2ccc3cnc(Nc4ccc(-n5cnc(N6CCOCC6)n5)cc4)nc3c2)cn1,0,-1,0,2.3*
COCCNc1ccc2ncc(-c3cccc(NS(C)(=O)=O)c3)n2n1,1,-18,42*,0
Cc1cccc(Nc2nc(-c3ccc(O)c(O)c3)cs2)c1,-1,5,-55,0
Cc1cc(C)nc(NC(c2ccco2)c2ccc3cccnc3c2O)n1 (configuration not stated),-1,11,-32,0
CC(=O)Nc1ccc(Nc2nc(Nc3nc4ccccc4n3C)nc3c2ncn3-c2ccsc2)cc1,0,7,43*,0
COc1ccc(N2C(=O)CC(Sc3nc(C)c4ccccc4n3)C2=O)cc1 (configuration not stated),0,-4,53*,1
O=C(N/N=C/c1ccc(O)cc1O)c1ccc(CN2C(=O)c3cccc4cccc2c34)cc1,3,21,33*,-1
O=C(Nc1ccc(CN2CCOCC2)cc1)c1cnn2ccccc12,-4,7,91*,0
O/C(=C\c1nc2ccccc2nc1/C=C(\O)c1ccccc1)c1ccccc1,-1,8,-30,0
COc1ccc(Nc2nc(-c3ccccn3)cs2)cc1,-5,11,43*,-2
COc1cc([N+](=O)[O-])ccc1NC(=S)NCc1ccco1,-3,15,8,0
Nc1ccc(Nc2nc(-c3ccc(O)c(O)c3)cs2)cc1,1,98*,-5,0
Nc1ccc(NC(=O)c2ccc(C(=O)Nc3ccc(N)cc3N)cc2)c(N)c1,0,14,2,0
O=S(=O)(c1cccs1)N1CCN(CCO)CC1,1,-2,7,0
c1ccc(CN2CCCN(Cc3ccccc3)C2c2ccc3c(c2)OCO3)cc1,-1,-2,-6,0
CC(=O)Nc1ccc(Nc2nc(Nc3ccccc3)nc3c2ncn3-c2ccccc2)cc1,3,2,46*,0
COC(=O)/C(=C/c1ccc([N+](=O)[O-])cc1)NC(=O)c1ccc(OC)cc1,0,9,6,0
COc1ccc2c(c1)CC(c1nc3c(OCCN(C)C)cc(-c4cn[nH]c4)cc3s1)CO2 (configuration not stated),1,47,73*,-1
CCOC(=O)C1=C(C)N=c2s/c(=C/c3cc(C)n(-c4ccc(Cl)cc4)c3C)c(=O)n2C1c1ccc(Cl)cc1 (configuration not stated),0,1,-9,0
CCOC(=O)c1c(C)[nH]c(NC(=O)Nc2ccc(F)cc2)c1C,0,-4,2,0
CC(C)(C)c1ccc(-c2nc3cc(NC(=O)c4ccc(Br)o4)ccc3o2)cc1,0,-10,37*,0
CCN(CC)CCNC1=C(Cl)C(=O)c2ccccc2C1=O,-2,2,46*,0
O=C1NCCN(Cc2ccccc2)C1CC(=O)N1CCCO1 (configuration not stated),0,-12,4,0
O=C(/C=C/c1ccc(Cl)cc1)Nc1ccc(CN2CCOCC2)cc1,0,-1,41*,0
C[n+]1ccccc1/C=C1\Sc2ccccc2N1CCO,0,6,13,0
Oc1cc(O)c2c(c1)O[C@H](c1cc(O)c(O)c(O)c1)[C@H](O)C2,0,87*,-6,0
CCCCNC(=O)CSc1nc2ccccc2nc1Cc1ccc(F)cc1,-1,3,-10,0
